Measured values: paper PMC12864922, “TDP-43 directly inhibits mRNA accumulation in neurites through modulation of mRNA stability”
Whole data set: some 9,900 sequences, median “r (bound/input frequency ratio)” near 0.7, cut for the highest 2% near 6.5. Only a selection was taken, and the highest values are over-represented in it overall.

B1: ENSMUSG00000029028.98|Lrrc47 (ssRNA)
RNA: GGGAGUUCUACAGUCCGACGAUCGCUUCGAUAUCCGCAUGCUAUGUGGGUGUGCUGUAGAUUCUGUGUAACUGGUUCUUUGCUGUUUCUCUGGGUGUUUUAAGGUGUCUGCUUUUGUCCAGGUGACUGUGGUAAUGUGAGUUUGCAUCAUCAUCAUAGCUCCAAUGUGACUCUCCUGUCUCCUGUCCUCAUGGAUCACUCAGUAACUGCUGGGGAUGUUCUGAAUCAUGUGGCCUGUGGCCGUGCUGGAGAGUCAGGUUGAACGCAGGCAUUCUAUUGAACAGUAUUUAUUUUUCUACAACAUCUCUUGCGGUCGCACUAGUGUGGAAUUCUCGGGUGUCAAGG
B2: ENSMUSG00000090935.301|Synj2bp|248:252 (ssRNA)
RNA: GGGAGUUCUACAGUCCGACGAUCGCUUCGAUAUCCGCAUGCUAGCCUUAGUUGCUAUUUUACAGUACUGUUAAAGGAUCCAUUGGCAUGGGAUGGGAAGCAGCAGGGCCCAAUCAACCAUCAAGACAUCUGAAAAAGAUCAUGUCUCAAGGUGGCACUUGAGCCUUCAAAACUGCUUAACAAUUCUCAGUUUCUAGUGUCAGACAAAAAGCCUAAGGGAAGGAACUGCCCUCCUGGUAGGAUGGACCUGAAUCAGCCUGCUUCUGACUGAGUUAGGAUGAGAAGGCAUUGCAUACGGUUUUCUCUCUUGCGGUCGCACUAGUGUGGAAUUCUCGGGUGUCAAGG
B3: ENSMUSG00000032194.203|Kank2 (ssRNA)
RNA: GGGAGUUCUACAGUCCGACGAUCGCUUCGAUAUCCGCAUGCUACUGCACCUUUCUCUAACUGGGGUUCCUUUCUGGCCCCAGGAUCUCAGUGUGGUUCGUGGGGGGAUUUUGUUGUUGUUUCUUUGUUUCUUUUCUUCAUAAAGAAGAAAAAGGAAACAACUUCUAGAUGUGCCUUGCGAUAGGGAGGACUUUGUCCUCUCAAGUCUCCCUGUCGUAUCCAGAUCACAGCUGAACCCACUGGGCCUUGGCGCCAAACCUCAGCAGGGCAGCAUUGAGACUCAUGGACUAAAGGAAAGUGUUCACUCUUGCGGUCGCACUAGUGUGGAAUUCUCGGGUGUCAAGG
B4: ENSMUSG00000043670.75|Diras1|97:102 (ssRNA)
RNA: GGGAGUUCUACAGUCCGACGAUCGCUUCGAUAUCCGCAUGCUAUUUGAUCCCUGUGGAUCUGAAAACAGGGACCUGGCUAAGGAACUGCUCAUCCCAGUCAGGCCCAGAGAGGUUACCUUGCCUCUCCAUCUCUGUCCCACACACCCCAGCCAUGCCCACUGUCCCUGUCCCUCACAUUCUAUCACUGUGACCUCUGGGGAGUGCCCAUUGACCUCAUCUUCCUUCACUAAUAUCUUAUUUCUUUCACCUGAUCCUGUCCUUUCCCCGUGACCUCUGACCUGUGGCCUUCCCUGGGUCCAGAACUCUUGCGGUCGCACUAGUGUGGAAUUCUCGGGUGUCAAGG
B5: ENSMUSG00000061578.22|Ksr2|4:9;112:122;211:217;222:226 (ssRNA)
RNA: GGGAGUUCUACAGUCCGACGAUCGCUUCGAUAUCCGCAUGCUAACCACACACAUGACGUCACAGAGGCUGUCCACACCUUCGACUUGUACCCCGUUACUCAGGCACGAUCAGGGACCACUCAACUAGGACCAAACUGGGCCAGAGAGGGUCCCAACACACCACACAAGGAGCCACAGACUGAGCACACCACCUCGGACUGUGGAGACCAAGACACAUGCCCAGUGGGCAGACUCAGACUCACACGCUGGACCACACACACCGCAACACACUACACAUGGACAGGGCCAACUGCUAUCCUUCUGCUCUUGCGGUCGCACUAGUGUGGAAUUCUCGGGUGUCAAGG
B6: ENSMUSG00000031028.295|Tub (ssRNA)
RNA: GGGAGUUCUACAGUCCGACGAUCGCUUCGAUAUCCGCAUGCUAUCCCAGGUUGGACACUCGACGAAAGGCACACCUGCUGCAGCAGGUUCUGACACACCUGAGCCAUACAUUGCCAUCAGAGAACCCUCAGCGAGGUAGCCUUUGUUUACAGUCUAGUUUCUAGAGGGCAGUAGGACUUCCAUGCUGGGGCUGGCCUAUCUCCUGAUGAAAGAUUACAGUGCCAUCUCCUUCCCAUAGUUCUGUGUCUGCCCUCCCUCCCUGACUUUAUAGGGAGAAAUCUCCUGACAUUAGAGGUGAUAGAACUCUUGCGGUCGCACUAGUGUGGAAUUCUCGGGUGUCAAGG
B7: ENSMUSG00000031028.549|Tub (ssRNA)
RNA: GGGAGUUCUACAGUCCGACGAUCGCUUCGAUAUCCGCAUGCUAAUAGAUGGACAGCCUGGUUUCCCUUCUCAGCAGUCCUGGCCUCCCCUUCUCUGUAUUCCUUGCCCCAGCUACGAUAUCCUCAUGGGAUUUCAGGAUGCCAGGUGCCAUCAAAGCAUGCUUUUUUGUGGUGCCUAGCACUGUGACUGGGGCCCAACUGCCCUGCAGAGUUGGGACCUUGCACUGCCCUAGACCCUGGCUUUAGAUCUGCUUCAGUCUCCAGAACAGGCUAUGGGAUAGAUUUUUCUUUCAGUUUAUGGCCACUCUUGCGGUCGCACUAGUGUGGAAUUCUCGGGUGUCAAGG
B8: ENSMUSG00000061578.336|Ksr2 (ssRNA)
RNA: GGGAGUUCUACAGUCCGACGAUCGCUUCGAUAUCCGCAUGCUAGGAGUGACCAGUCACCUGCCUCCCAGGGUUCUGCCUUGCCCUUAAGCUAGGGUCCUUCAAGCAUCCACAGACUUAGAGUGUGGUGGUAACAUGCUUGUAAUCCUGGCACUCUGGAGGCUGAGGCAGGAGGAUAACAAGUCUAGACUAUAUAUGAUUUCUGAGGGUCUGUUAGUGAAUAAGUACCUGGAUGACAUGGGACAAGUCCCAGCCUUCCCUGCUCCUGCGCUGCUCUUCCUCUUAUGGGAUAGGGUCUAGGUCAACUCUUGCGGUCGCACUAGUGUGGAAUUCUCGGGUGUCAAGG
B9: ENSMUSG00000061578.503|Ksr2 (ssRNA)
RNA: GGGAGUUCUACAGUCCGACGAUCGCUUCGAUAUCCGCAUGCUAGGGAUUAAAGGUGUGUACCACCAUUGCAAUCUUGAACUCUUGACCAAUAGAAAUCCUAGACUAGUGUUGCUAGGCAACUGACUGUAUUCAGGACACCCAGGGUGGGAGGUGGAUGGAGCUCUUGCCUAACACACACCAAGCCCCAAGUUCCAUCCCCAGUCCCACACAAACCAGAUAUGAUGGUGUGUGCCUAUGUCCCCCACACACGAGAGAGCUGGAGGCAGGAGGAUCAGAAGUUCAGGGCCAUCCUUAAUCAUACACUCUUGCGGUCGCACUAGUGUGGAAUUCUCGGGUGUCAAGG
B10: ENSMUSG00000031028.294|Tub|205:209 (ssRNA)
RNA: GGGAGUUCUACAGUCCGACGAUCGCUUCGAUAUCCGCAUGCUAUAGAUUUCCCAGGUUGGACACUCGACGAAAGGCACACCUGCUGCAGCAGGUUCUGACACACCUGAGCCAUACAUUGCCAUCAGAGAACCCUCAGCGAGGUAGCCUUUGUUUACAGUCUAGUUUCUAGAGGGCAGUAGGACUUCCAUGCUGGGGCUGGCCUAUCUCCUGAUGAAAGAUUACAGUGCCAUCUCCUUCCCAUAGUUCACACACUGCCCUCCCUCCCUGACUUUAUAGGGAGAAAUCUCCUGACAUUAGAGGUGCUCUUGCGGUCGCACUAGUGUGGAAUUCUCGGGUGUCAAGG
B11: ENSMUSG00000032194.156|Kank2|226:232 (ssRNA)
RNA: GGGAGUUCUACAGUCCGACGAUCGCUUCGAUAUCCGCAUGCUAAAAAAAGAAAAAAGGCCAUUCCGGAGUGACUCCCAGCAUCACAGCCCAGAACCUCCUCCUCAAAGGAGAGUAAACAGAGACUGUGAUACUGACCAAGUACAGGCGCUCGCUAUGAAGCCCAUAUGUUCCUGAUUAAGAGCUGGCUGGCCUCAGAGCACUCCCAGAACUAGCUUAAAGUGACAGGCUUUGCUGAAAUCCAAAGGGACAAAAGAGUAGUUUUAUGUUACACACAUUGUUUUUAAUGCCCUGGAGCUCCUGCUCUCUUGCGGUCGCACUAGUGUGGAAUUCUCGGGUGUCAAGG
B12: ENSMUSG00000061578.741|Ksr2 (ssRNA)
RNA: GGGAGUUCUACAGUCCGACGAUCGCUUCGAUAUCCGCAUGCUAUUUAAAUACCUGCUGCAGGCCUCCCAUCUCUGGCUCUUUGUUUCCACUCUGGCCCAAGUUUGAGUCUCCAUAUGGGCCCUUCCUGUCCUCAUGCCCUGCCUGUCUUCAUUCCACCCAUCCACCCUCCUAAGGAUUGGUCUUGUUCCGAGAGUGAUCCUGGUAACGCCAAGCCUCCCUCUGCCCCUGUGUUGGCUUCUGUGACGGACUACCACACACCAAGAGGUUUUUCACAGUGAAGAUGUAUGCUCUCACCAUCCUACCUCUUGCGGUCGCACUAGUGUGGAAUUCUCGGGUGUCAAGG
B13: ENSMUSG00000061578.701|Ksr2|49:53 (ssRNA)
RNA: GGGAGUUCUACAGUCCGACGAUCGCUUCGAUAUCCGCAUGCUAUACUCCCAGAUCUGGGGUGAUCUCUUGAGGUGCCUUCCUGUAGUCUCUACACACAUCUUCUUCUAAGACCACUAAUAACACCGCCUUUCUCCUUGAUCCGGGCCUCAGACCUCUUCAGAGAUUCUUUCUCUGAAUGUACGUGGGGGACUCCAACAGAUGUUGGGAGAAGACUCAAUAUGAGCAUACGGGGUCAUUGUUCAAUCCUGUAUCAAGACCUUGGAGUUGUCUAAGGCUGUGGGUUUUAAAUACCUGCUGCAGGCCUCUUGCGGUCGCACUAGUGUGGAAUUCUCGGGUGUCAAGG

target: TDP-43 (Homo sapiens, UniProt Q13148 1-414); assay: RNA Bind-n-Seq with designed 260-mer pool; 25 mM Tris-HCl, 150 mM KCl, 3 mM MgCl2, BSA (printed 500 mg/mL), 20 units/mL SUPERase IN; pH not stated; 500 nM RNA pool, 1 h, 4 C; TDP-43 5, 50, 500 nM; high values mean tight binding; conditions: protein: recombinant; tags: SBP (GST cleaved off with PreScission; pGEX-GST-SBP)
Sequence (Q13148 whole entry): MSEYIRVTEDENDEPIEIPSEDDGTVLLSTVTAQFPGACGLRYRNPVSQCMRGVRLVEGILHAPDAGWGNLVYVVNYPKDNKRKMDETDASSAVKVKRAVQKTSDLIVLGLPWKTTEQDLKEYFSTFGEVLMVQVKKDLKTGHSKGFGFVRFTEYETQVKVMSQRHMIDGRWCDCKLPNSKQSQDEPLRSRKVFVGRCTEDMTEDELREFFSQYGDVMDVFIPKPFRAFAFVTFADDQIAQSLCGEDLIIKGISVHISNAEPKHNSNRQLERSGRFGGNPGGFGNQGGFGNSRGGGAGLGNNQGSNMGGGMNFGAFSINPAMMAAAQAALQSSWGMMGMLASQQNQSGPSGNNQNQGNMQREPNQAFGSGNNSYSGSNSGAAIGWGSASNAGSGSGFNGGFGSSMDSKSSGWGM
How it was run: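 Duplicate measurements used two independent batches of recombinant SBP-tagged TDP-43, which was captured on streptavidin beads at 5, 50 or 500 nM. The beads were incubated with 500 nM of an in vitro-transcribed 260-nt 3′ UTR oligo pool for 1 h at 4 °C in 25 mM Tris-HCl, 150 mM KCl, 3 mM MgCl2, BSA and SUPERase IN. After washing, biotin elution, reverse transcription, PCR amplification and sequencing, binding was expressed as R: each oligo's normalized read abundance in the bound sample over its abundance in input.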

Binder	binding signal
B1	1.29 R (bound/input frequency ratio)
B2	0.248 R (bound/input frequency ratio)
B3	0.26 R (bound/input frequency ratio)
B4	2.78 R (bound/input frequency ratio)
B5	1.84 R (bound/input frequency ratio)
B6	0.563 R (bound/input frequency ratio)
B7	0.419 R (bound/input frequency ratio)
B8	0.934 R (bound/input frequency ratio)
B9	1.74 R (bound/input frequency ratio)
B10	0.471 R (bound/input frequency ratio)
B11	0.257 R (bound/input frequency ratio)
B12	2.01 R (bound/input frequency ratio)
B13	0.26 R (bound/input frequency ratio)
